Experimental data published in PubChem BioAssay (NCATS).
Results filed as inconclusive are left out. The source made the active and inactive calls. Calls follow the shape of the dose curve; as a rule, active = well fitted curve in the direction sought with a large enough effect; inconclusive = small, poorly fitted or top-dose-only effect, or another doubt; inactive = no such curve, though single readings can be large; an effect the other way counts as inactive or inconclusive.

How the values were obtained:
[1] = system: MKL-1; test: qHTS assay to identify novel small-molecules to repurpose for Merkel cell carcinoma treatment (AID 1296009); conditions: MCC and control cell lines, CellTiter-Glo viability, 72 h; series mostly up to 46 µM; also: nearly all actives have a fitted effect of over 60% in size
How it was run: (§1)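 Luminescence from CellTiter-Glo, read 10 min after addition at room temperature, reported viability following a 72 hr, 37 degree celsius treatment with NPC or MIPE compounds in titration; values normalized to plate controls.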

[2] = system: MKL-2; test: as above; conditions: MCC and control cell lines, CellTiter-Glo viability, 72 h; series mostly up to 46 µM
How it was run: as §1

[3] = system: UISO; test: as above; conditions: MCC and control cell lines, CellTiter-Glo viability, 72 h; series mostly up to 46 µM
How it was run: as §1

[4] = system: WaGa; test: as above; conditions: MCC and control cell lines, CellTiter-Glo viability, 72 h; series mostly up to 46 µM
How it was run: as §1

[5] = system: C33A; test: Primary qHTS to identify gynecologic anti-cancer compounds using libraries of approved drugs and bioactive compounds (AID 1345084); conditions: Gynecologic cancer cell panel viability, ATPlite luminescence, 48 h; series mostly up to 57.5 µM; also: nearly all actives have a fitted effect of over 55% in size
How it was run: (§2)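 Five-concentration response, 48 h; readout is ATP-driven luciferase luminescence.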

[6] = system: CASKI; test: as above; conditions: Gynecologic cancer cell panel viability, ATPlite luminescence, 48 h; series mostly up to 57.5 µM
How it was run: as §2

[7] = system: Es-2; test: as above; conditions: Gynecologic cancer cell panel viability, ATPlite luminescence, 48 h; series mostly up to 57.5 µM
How it was run: as §2

[8] = system: HeLa; test: as above; conditions: Gynecologic cancer cell panel viability, ATPlite luminescence, 48 h; series mostly up to 57.5 µM
How it was run: as §2

[9] = system: CAOV3; test: as above; conditions: Gynecologic cancer cell panel viability, ATPlite luminescence, 48 h; series mostly up to 57.5 µM
How it was run: as §2

Measured: activity change, negative = cytotoxicity
% is scaled to controls: 0 for no effect and ±100 for the full control effect.

CC(=O)N[C@@H](Cc1ccc(O)cc1)C(=O)O
not listed: [9]
inactive: all other assays above

NS(=O)(=O)c1cc2c(cc1C(F)(F)F)NCNS2(=O)=O
inactive: all assays above

C[C@]1(Cn2ccnn2)[C@H](C(=O)O)N2C(=O)C[C@H]2S1(=O)=O
inactive: all assays above

CCCCOC(=O)c1ccc(N)cc1
inactive: all assays above

COc1ccc(-c2cc(=O)c3c(O)cc(O[C@@H]4O[C@H](CO[C@@H]5O[C@@H](C)[C@H](O)[C@@H](O)[C@H]5O)[C@@H](O)[C@H](O)[C@H]4O)cc3o2)cc1O
inactive: all assays above

NC(N)=NCCN1CCCCCCC1
inactive: [1] 13.2% [at 0.597 µM] | [2] 3.8% [at 0.597 µM] | [3] 18% [at 0.597 µM] | [4] 12.9% [at 0.597 µM] | [5] 9.99% [at 0.462 µM] | [9] -2.11% [at 0.462 µM] | [6] -2.55% [at 0.462 µM] | [7] -4.19% [at 0.462 µM] | [8] 0.1% [at 0.462 µM]

CC(=O)Nc1ccc(C(=O)O)cc1
not listed: [9]
inactive: all other assays above
